# Hits are enriched below; roughly 8.8% of the tested compounds scored in any of these assays.
# HT1080 IDH1KD tx – toxicity to HT-1080 IDH1 knockdown cells (counter line); actives 2% (n = 360,000); HT-1080 IDH1 knockdown viability, ATP luminescence, 48 h; Potency, µM (series often up to 46.1 µM), inactives show at the highest dose activity, negative = toxicity, usual class: cytotoxic;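 further: potency means the concentration at half of the fitted maximal effect; 0% = DMSO wells and -100% = cell-free medium wells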
#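 % activity derives from luminescence (CellTiter-Glo), normalised to DMSO and no-cell wells. HT-1080-IDH1KD cells, 750/well, had 48 h compound exposure at 37 °C.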
# HT1080NT lethal – kills 2HG-producing HT-1080-NT fibrosarcoma cells; HT-1080-NT fibrosarcoma viability, CellTiter-Glo ATP luminescence, 48 h; Potency, µM (top dose mostly 46.1 µM), for inactives: at the highest dose activity, negative = less viability, most hits filed as cytotoxic; actives 1.6% (n = 360,000);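 further: NT is the 2HG producing partner of a matched IDH1 knockdown line; potency means the concentration at half of the fitted maximal effect; 0% = DMSO-treated cells and -100% = media-only wells without cells; nearly all actives have a fitted effect of over 55% in size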
#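 Toxicity toward the 2HG-producing NT line was scored as %Activity, normalised to DMSO and no-cell wells, from CellTiter-Glo luminescence after 48 hours' treatment.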
# IL1B secr inh – inhibitors of inflammasome signaling (IL-1 beta secretion); THP-1 LPS/ATP IL-1B secretion, AlphaLISA, 16 h; hits give low values; actives 4.7% (n = 360,000); activity change, % at 57.5 µM; in the data active means activity change below about -50%; inconclusive means mostly about -30% to -49%
#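 THP-1 cells pretreated 1 hr with compounds (up to 57.5 uM final), then stimulated with LPS (250 ng/mL final) plus ATP (1.25 mM final); secreted IL-1B measured by AlphaLISA after 16 hr, decreased signal indicating inhibition.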
# KB-V1 MDR tox – KB-V1 MDR subline cytotoxicity | actives 3.4% (n = 400,000) | KB-V1 MDR cells viability, CellTiter-Glo, 72 h | Potency, µM (titrated, usually from 46.1 µM), usual class: cytotoxic; further: potency means the concentration at half of the fitted maximal effect; nearly all actives have a fitted effect of over 60% in size
#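 Compound-treated KB-V1 multidrug-resistant cells, 72 h, 37 degrees C; viability by CellTiter-Glo. Fitted qHTS curves give the values.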
# KB-3-1 cytotox – kills parental KB-3-1 adenocarcinoma cells; KB-3-1 viability, CellTiter-Glo ATP luminescence, 72 h; Potency, µM (titrated, usually from 46.1 µM), actives largely listed as cytotoxic; actives 1.4% (n = 400,000); AID 1347075; further: potency means the concentration at half of the fitted maximal effect; nearly all actives have a fitted effect of over 60% in size
#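 Parental KB-3-1 viability, qHTS format: 72 h compound exposure, 37 °C; CellTiter-Glo; media-only wells and DMSO plates as controls; concentration-effect fits on corrected data.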
# * marks the source's active call; other numbers are inactive results; i = inactive; ? = inconclusive; . = no result given. Unless noted, the call rests on the fitted dose curve; in most records, active means well fitted curve in the direction sought with a large enough effect; inconclusive means small, poorly fitted or top-dose-only effect, or another doubt; inactive means no such curve, though single readings can be large; an effect the other way counts as inactive or inconclusive. Unless noted, on the % scale 0 is the no-effect control and ±100 the full control effect.
SMILES,HT1080 IDH1KD tx,HT1080NT lethal,IL1B secr inh,KB-V1 MDR tox,KB-3-1 cytotox
COc1ccc(NC(=S)Nc2cccc(C(F)(F)F)c2)c(C)c1,2%,12%,-10,i,i
CC(=O)Nc1ccc(-c2ccnc3c2CC(C(=O)NCc2ccco2)O3)cc1 (configuration not stated),?,?,40,i,0.52µM*
CCOC(=O)c1ccccc1NC(=O)c1ccccc1N(C)S(C)(=O)=O,6%,0%,-1,18µM*,i
O=C(Nc1nnc(-c2ccncc2)s1)NC12CC3CC(CC(C3)C1)C2,.,.,.,i,i
Cc1ccccc1CN1CCCOCCS1(=O)=O,10%,14%,-1,i,i
Cc1nn(CCC(=O)O)c2nc(-c3cccnc3)cc(C(F)(F)F)c12,-2%,1%,22,i,i
CCN(CC)c1ccc(/C=N/N2C(=O)c3ccccc3C2=O)c(O)c1,30%,12%,7,i,i
Cc1nc(SCC(=O)Nc2ccccc2)c2oc3ccccc3c2n1,-2%,5%,3,i,i
Cc1ccccc1CN1C[C@@H]2C[C@@H](c3cn[nH]c3-c3ccc(F)cc3)N3CCC[C@@]23C1=O,-26%,?,-51*,i,i
CN(Cc1ccc(OC(F)F)cc1)C(=O)c1cccc(S(=O)(=O)N2CCN(Cc3ccccc3)CC2)c1,-17%,-22%,-60*,?,15µM*
C#CCOCCOCCOCCNc1nc(N2CCOCC2)nc(N2CCN(C(=O)CCCCCCCCCCNC(=O)[C@@H](CCSC)n3cc(CCO)nn3)CC2)n1,1%,0%,?,i,i
COc1ccccc1N1CCN(C(=O)C(=O)c2cccc([N+](=O)[O-])c2)CC1,10%,11%,29,i,i
CCc1ccc2c(c1)C(O)(CC(=O)c1cccs1)C(=O)N2 (configuration not stated),-1%,-4%,58,?,i
COc1ccc(CN2CCC(CO)(Cc3cccc(C(F)(F)F)c3)CC2)cc1Cn1cccn1,-1%,3%,-75*,i,i
CCCn1nnnc1NCc1ccccc1Cl,7%,-1%,0,i,i
CC(O)Cn1c(N2CCCC2)nc2c1c(=O)n(C)c(=O)n2C (configuration not stated),0%,-1%,7,i,i
CSc1nc(Oc2ccc3ccccc3c2)c2sccc2n1,?,1%,76,?,5.2µM*
O=C(NNC(=S)NC1CCCCC1)c1sc2ccccc2c1Cl,?,?,-11,18µM*,i
Cc1cccc(Nc2nc(N)c([N+](=O)[O-])c(NCc3ccccc3)n2)c1,16µM*,?,.,18µM*,i
OCc1cccc(-c2csc(C(O)c3ccco3)n2)c1 (configuration not stated),0%,-1%,3,i,i
COc1cccc(NC(=O)Nc2nc(SC)ns2)c1,?,?,-98*,?,i
CC(NC(=O)CN1C(=O)NC2(CCCCCCC2)C1=O)c1ccccc1 (configuration not stated),14%,7%,2,23µM*,i
O=C(Nc1ccc(N2CCN(C(=O)c3ccc(Cl)cc3)CC2)cc1)c1ccc2c(c1)OCCO2,-19%,?,-61*,i,i
Cc1cc2cc(C(c3nnnn3Cc3ccco3)N3CCc4ccccc4C3)c(=O)[nH]c2cc1C (configuration not stated),?,?,-58*,?,?
Nc1nc2c(ncn2C2C[C@H](O)[C@@H](CO)O2)c(=O)[nH]1 (some centres not stated),?,?,10,i,i
SMILES,HT1080 IDH1KD tx,HT1080NT lethal,IL1B secr inh,KB-V1 MDR tox,KB-3-1 cytotox
Cc1c(Nc2ccc3nonc3c2[N+](=O)[O-])c(=O)n(-c2ccccc2)n1C,-12%,-18%,15,i,i
CCOc1ccc(N(CC(=O)Nc2ccc(OC)cc2)C2=NC3CS(=O)(=O)CC3S2)cc1 (configuration not stated),-9%,-14%,-58*,i,i
COc1cc(-c2cc(NC(C)=O)c3ncc(-c4ccc(C(C)=O)cc4)n3c2)cc(OC)c1OC,?,-29%,-64*,23µM*,?
COc1cnc(-c2ccccn2)nc1Oc1c(C)cccc1C,?,-7%,41,?,i
CC[C@H](C)[C@@H]1NC(=O)[C@@H](CC(C)C)NC(=O)[C@H](C(C)C)NC(=O)[C@H]2CSSC[C@H](NC1=O)C(=O)N2,0.52µM*,0.46µM*,-116*,i,1.2µM*
CCCCCCCCCC(=O)N[C@@H]1c2cc(OC)c(OC)cc2C[C@H]1OCc1ccccc1,7%,0%,82,i,i
O=C(COc1ccccc1)Nc1nc(-c2cccs2)cs1,-7%,-8%,-1,i,i
CCCOc1ccc(OCC(=O)c2[nH]c(C)c(C(C)=O)c2C)cc1,?,-12%,9,2.9µM*,?
O=C(NC1CC1)c1sc2ccccc2c1Cl,15%,6%,?,i,i
O=[N+]([O-])c1cccc(COc2ccccc2CN2CCCC2)c1,6%,0%,1,i,i
C[C@H]1O[C@@H](O[C@H]2[C@@H](O)C[C@H](O[C@H]3[C@@H](O)C[C@H](O[C@H]4CC[C@@]5(C)[C@H](CC[C@@H]6[C@@H]5C[C@@H](O)[C@]5(C)[C@@H](C7=CC(=O)OC7)CC[C@]65O)C4)O[C@@H]3C)O[C@@H]2C)C[C@H](O)[C@@H]1O,0.037µM*,0.23µM*,-63*,0.41µM*,0.18µM*
CCc1ccc(OCCOCC(O)CN2CCN(Cc3ccc(Cl)cc3)CC2)cc1 (configuration not stated),?,?,-53*,i,?
CN(C)c1ncnc2c1ccn2C1OC(CO)C(O)C1O (configuration not stated),2.6µM*,4.1µM*,-29,?,0.82µM*
CCN1C(=O)[C@H]2[C@@H](c3ccc(-c4cccc(Cl)c4)c(OC)c3)N3CCCC[C@@]3(C(=O)OC)[C@H]2C1=O,-22%,0%,-62*,21µM*,i
O=C(c1ccco1)N1CCN(C(=O)c2cn(-c3ccccc3)nc2-c2ccc(F)cc2)CC1,-7%,-13%,-24,?,i
COc1cc(/C=N/Nc2nc3ccccc3[nH]2)ccc1O,6%,10%,-105*,18µM*,i
CN(c1ccccc1)c1ccc(/C=C(\C#N)c2nnc3n2CCCCC3)cc1[N+](=O)[O-],?,-9%,-106*,10µM*,?
O=C(NNC(=O)c1cc(-c2ccccc2)nc2ccccc12)Nc1cccc(Cl)c1,?,18µM*,-11,?,i
O=C(Nc1ccc2c(c1)OCO2)Nc1nnc(-c2ccncc2)s1,.,.,.,i,i
CCOC(=O)c1c(C)oc2nc(C)nc(N(C)Cc3ccccc3)c12,.,.,.,i,i
O=C(/C=C/c1cccc(O)c1)c1cccnc1,?,?,-6,?,i
COCCCN(C(=S)Nc1cc(Cl)cc(Cl)c1)C(C)c1ccncc1 (configuration not stated),-13%,0%,-68*,?,i
COc1ccc(C2CC(=O)N(CC(=O)NCC3CCCO3)c3ccccc3S2)cc1OC (configuration not stated),7%,13%,-22,i,i
CC(=O)Nc1ccc2nc(C3CC3)n(Cc3ccc(Cl)cc3)c(=O)c2c1,-3%,-1%,0,i,i
O=C(CNCc1ccc(Cl)cc1)Nc1cc(S(=O)(=O)N2CCCC2)ccc1Cl,-2%,4%,-3,i,i

# Bioassay records deposited in PubChem BioAssay by National Center for Advancing Translational Sciences (NCATS).
